Compounds without any hit were thinned out: in the full panel of roughly 83,000, 20% have a hit.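 Single-dose data. Exposure time 48 hours. Values below 10 considered active.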 A number with no mark means an inactive call. Calls of active or inactive are those of the source.

Assay in all cases: NCI-60 one-dose screen, 48 h (100 = growth as untreated, 0 = no growth, -100 = all killed)
One test has as its system HCT-15 colon. Conditions: 10 µM unless noted.
For another test, the system named is HT29 colon. The conditions noted are these: 10 µM unless noted.
The test system of a further test is SNB-75 CNS. Conditions: 10 µM unless noted.
For a further test, the system named is SNB-19 CNS. Conditions: 10 µM unless noted.
Another test has as its system U251 CNS. The conditions noted are these: 10 µM unless noted.
Another test deals with PC-3 prostate. Conditions: 10 µM unless noted.
For another test, the system named is SK-MEL-5 melanoma. Conditions: 10 µM unless noted.
Another test relates to UACC-62 melanoma. The conditions noted are these: 10 µM unless noted.
The next test deals with LOX IMVI melanoma. The conditions noted are these: 10 µM.
The subject of a further test is SK-MEL-28 melanoma. Conditions: 10 µM unless noted.
The subject of the next test is SK-MEL-2 melanoma. The conditions noted are these: 10 µM unless noted.
Another test deals with EKVX NSCLC. Conditions: 10 µM unless noted.
A further test concerns SN12C renal. Conditions: 10 µM unless noted.
Another test concerns UO-31 renal. The conditions noted are these: 10 µM unless noted.
In a further test the test system is TK-10 renal. The conditions noted are these: 10 µM unless noted.
A further test concerns ACHN renal. Conditions: 10 µM unless noted.
In the next test the test system is CAKI-1 renal. Conditions: 10 µM unless noted.
The next test deals with A498 renal. The conditions noted are these: 10 µM unless noted.
The subject of another test is MOLT-4 leukemia. The conditions noted are these: 10 µM unless noted.
The test system of a further test is CCRF-CEM leukemia. The conditions noted are these: 10 µM unless noted.

In the case of `C=COC(=O)CCOCC(CC)CCCC` (configuration not stated), the growth in the test on HCT-15 colon is 104%; in the test with HT29 colon, 104%; with SNB-75 CNS it was 97.2%; with SNB-19 CNS, 104%; in the test with U251 CNS, 102%; with PC-3 prostate, 98.2%. The growth in the test with SK-MEL-5 melanoma is 107%; in the test on UACC-62 melanoma, 99.5%; in the test on LOX IMVI melanoma, 98.8%; with SK-MEL-28 melanoma it was 113%; in the test with SK-MEL-2 melanoma, 96.9%; in the test with EKVX NSCLC it was 110%. Further, the growth with SN12C renal was 104%; with UO-31 renal it was 79.5%; with TK-10 renal, 103%; in the test with ACHN renal it was 106%; in the test with CAKI-1 renal it was 96.5%; with A498 renal it was 91.9%. Also, the growth with MOLT-4 leukemia is 93.9%.
Consider `Cc1ccc(N)c(S(=O)(=O)O)c1`, for which the growth with HCT-15 colon is 103%; with HT29 colon, 96.1%; in the test with SNB-75 CNS, 75.6%; in the test on SNB-19 CNS, 99.5%; in the test on U251 CNS, 104%; with PC-3 prostate, 107%. In addition, the growth is 98.1% with SK-MEL-5 melanoma; 98.9% in the test with UACC-62 melanoma; 104% in the test with LOX IMVI melanoma; 126% in the test with SK-MEL-28 melanoma; 84.3% in the test with SK-MEL-2 melanoma; 110% in the test with EKVX NSCLC. The growth is 100% in the test on SN12C renal; 92.1% in the test with UO-31 renal; 128% in the test on TK-10 renal; 102% with ACHN renal; 90.8% with CAKI-1 renal; 118% with A498 renal. Also, the growth in the test on MOLT-4 leukemia is 83.6%.
Consider `Nc1nc(N)nc(N2CCCCC2)n1`, for which the growth in the test on HCT-15 colon is 107%; in the test on HT29 colon, 98.2%; in the test with SNB-75 CNS it was 118%; with SNB-19 CNS, 115%; in the test with U251 CNS, 101%; in the test with PC-3 prostate it was 99.5%. Besides, the growth in the test on SK-MEL-5 melanoma was 100%; in the test with UACC-62 melanoma it was 104%; in the test with LOX IMVI melanoma, 104%; in the test on SK-MEL-28 melanoma, 114%; in the test with SK-MEL-2 melanoma, 100%; in the test on EKVX NSCLC it was 107%. Moreover, the growth in the test with SN12C renal is 102%; in the test on UO-31 renal it was 87.4%; with TK-10 renal, 91.6%; in the test with ACHN renal, 110%; with CAKI-1 renal, 104%; in the test on A498 renal it was 89.6%. Besides, in the test on MOLT-4 leukemia, the growth is 107%.
On to `C=C1CC2(OC1=O)C(=O)N(C)c1ccc(I)cc12` (configuration not stated), for which the growth with HCT-15 colon is -53.7% (active); in the test on HT29 colon, -74.7% (active); in the test on SNB-75 CNS it was 38.4%; with SNB-19 CNS, 64%; in the test with U251 CNS, 2.89% (active); with PC-3 prostate, -76.6% (active). In addition, the growth was -92% (active) in the test with SK-MEL-5 melanoma; -61.2% (active) with UACC-62 melanoma; -65.4% (active) with LOX IMVI melanoma; -93.6% (active) in the test with SK-MEL-28 melanoma; -73.1% (active) with SK-MEL-2 melanoma; -46.4% (active) in the test with EKVX NSCLC. The growth was -12% (active) in the test on SN12C renal; -66% (active) in the test with UO-31 renal; -80.9% (active) with TK-10 renal; -84.5% (active) with ACHN renal; -91.3% (active) with CAKI-1 renal; -13.6% (active) in the test with A498 renal. The growth in the test on MOLT-4 leukemia is -50.1% (active).
Consider `O=C(c1ccc(Cl)cc1)N1CCCCC1`, for which the growth was 98.5% in the test on HCT-15 colon; 101% with HT29 colon; 88.5% in the test with SNB-75 CNS; 93.7% in the test with SNB-19 CNS; 94.7% in the test on U251 CNS; 97.8% in the test with PC-3 prostate. Moreover, the growth is 100% in the test on SK-MEL-5 melanoma; 95% with UACC-62 melanoma; 97.6% in the test on LOX IMVI melanoma; 101% in the test on SK-MEL-28 melanoma; 102% in the test with SK-MEL-2 melanoma; 98.1% with EKVX NSCLC. Further, the growth in the test on SN12C renal is 92.2%; in the test on UO-31 renal, 93.3%; with TK-10 renal it was 91%; in the test on ACHN renal, 101%; in the test on CAKI-1 renal, 97.4%; in the test with A498 renal, 73.3%. The growth with CCRF-CEM leukemia is 93.3%; in the test on MOLT-4 leukemia, 98.9%.
With `CC(c1ccccc1)N(C)C` (configuration not stated), the growth in the test with HCT-15 colon was 109%; in the test with HT29 colon, 88.2%; in the test with SNB-75 CNS, 59.5%; with SNB-19 CNS it was 100%; with U251 CNS, 102%; with PC-3 prostate, 88.6%. Moreover, the growth in the test on SK-MEL-5 melanoma was 99.6%; in the test with UACC-62 melanoma it was 94.5%; in the test with LOX IMVI melanoma, 113%; in the test on SK-MEL-28 melanoma it was 157%; in the test with SK-MEL-2 melanoma it was 84%; in the test with EKVX NSCLC, 122%. In addition, the growth in the test with SN12C renal is 99.7%; in the test with UO-31 renal, 71.4%; in the test with TK-10 renal, 135%; in the test with ACHN renal, 109%; with CAKI-1 renal, 96.5%; in the test on A498 renal, 139%. The growth in the test on MOLT-4 leukemia is 84.3%.
On to `COc1cccc2c1Cc1ccccc1-2`, for which the growth was 114% in the test on HCT-15 colon; 100% in the test on HT29 colon; 110% with SNB-75 CNS; 94.4% with SNB-19 CNS; 103% in the test with U251 CNS; 91.1% with PC-3 prostate. Besides, the growth in the test on SK-MEL-5 melanoma was 100%; in the test with UACC-62 melanoma, 99.3%; in the test on LOX IMVI melanoma, 80.3%; in the test on SK-MEL-28 melanoma, 115%; in the test on SK-MEL-2 melanoma it was 110%; in the test with EKVX NSCLC, 102%. Moreover, the growth with SN12C renal was 108%; with UO-31 renal, 88.6%; in the test on TK-10 renal, 134%; with ACHN renal, 114%; in the test on CAKI-1 renal it was 98.3%; with CCRF-CEM leukemia, 104%. For the same molecule, in the test with MOLT-4 leukemia, the growth is 113%.
On to `Cc1cccc(-[n+]2noc(N)n2)c1`, for which the growth was 66.4% in the test with HCT-15 colon; 102% with HT29 colon; 82.1% in the test on SNB-75 CNS; 81.4% with SNB-19 CNS; 86% in the test with U251 CNS; 60.3% in the test with PC-3 prostate. The growth was 97.4% in the test on SK-MEL-5 melanoma; 40.7% in the test with UACC-62 melanoma; 46.9% with LOX IMVI melanoma; 113% in the test with SK-MEL-28 melanoma; 145% in the test with SK-MEL-2 melanoma; 67.9% in the test on EKVX NSCLC. Besides, the growth with SN12C renal was 95.7%; in the test on UO-31 renal it was 49.7%; in the test on TK-10 renal, 124%; in the test with ACHN renal, 46.1%; in the test with CAKI-1 renal, 59.6%; with A498 renal, 113%. Besides, the growth in the test with MOLT-4 leukemia was 72.8%.
Consider `O=C(O)CC1=CCCCC1`, for which the growth with HCT-15 colon is 98.1%; with HT29 colon, 105%; with SNB-75 CNS it was 89.6%; in the test with SNB-19 CNS, 97.2%; with U251 CNS, 105%; in the test on PC-3 prostate, 96%. Besides, the growth in the test with SK-MEL-5 melanoma is 101%; in the test with UACC-62 melanoma it was 98%; in the test on LOX IMVI melanoma, 94.5%; in the test on SK-MEL-28 melanoma it was 95.5%; in the test on SK-MEL-2 melanoma, 119%; with EKVX NSCLC, 97.5%. Besides, the growth was 104% in the test on SN12C renal; 89.1% with UO-31 renal; 108% in the test with TK-10 renal; 91.1% in the test with ACHN renal; 97.7% in the test with CAKI-1 renal; 74.8% in the test with A498 renal. In addition, the growth in the test on CCRF-CEM leukemia is 96.9%; in the test with MOLT-4 leukemia, 97.5%.
`CCCCCCCCCCCCSC1=C(Cl)C(=O)C(OC)=C(OC)C1=O`: the growth was 25.6% in the test with HCT-15 colon; 27.8% in the test on HT29 colon; 44.9% with SNB-75 CNS; 71.8% in the test on SNB-19 CNS; 26% with U251 CNS; 23.1% in the test with PC-3 prostate. Further, the growth with SK-MEL-5 melanoma was -37.6% (active); in the test on UACC-62 melanoma, 45.4%; with LOX IMVI melanoma, 11.7%; in the test on SK-MEL-28 melanoma, 105%; in the test on SK-MEL-2 melanoma, 39.3%; in the test on EKVX NSCLC it was 37.9%. In addition, the growth in the test on SN12C renal is 24.5%; with UO-31 renal, 32.9%; in the test on TK-10 renal, 43.7%; in the test on ACHN renal, 27.7%; in the test with CAKI-1 renal, 70.8%; in the test with A498 renal, 77.4%. Also, the growth in the test on MOLT-4 leukemia was -4.73% (active).

Source of the values: PubChem BioAssay (NCI).
